An excerpt weighted towards active compounds, which were near 3.5% of everything screened.
Anthrax LF inh2: Bacillus anthracis LF protease inhibitors, primary screen, biochemical, multiplex microsphere, MLPCN library | Lethal factor (Bacillus anthracis), P15917 | multiplex microsphere protease cleavage assay | inhibition, % at 10 µM | 0.12% of 360,000 active; note: plate controls were buffer without enzyme for full effect and enzyme alone for no effect
Target sequence (P15917 whole entry, looked up): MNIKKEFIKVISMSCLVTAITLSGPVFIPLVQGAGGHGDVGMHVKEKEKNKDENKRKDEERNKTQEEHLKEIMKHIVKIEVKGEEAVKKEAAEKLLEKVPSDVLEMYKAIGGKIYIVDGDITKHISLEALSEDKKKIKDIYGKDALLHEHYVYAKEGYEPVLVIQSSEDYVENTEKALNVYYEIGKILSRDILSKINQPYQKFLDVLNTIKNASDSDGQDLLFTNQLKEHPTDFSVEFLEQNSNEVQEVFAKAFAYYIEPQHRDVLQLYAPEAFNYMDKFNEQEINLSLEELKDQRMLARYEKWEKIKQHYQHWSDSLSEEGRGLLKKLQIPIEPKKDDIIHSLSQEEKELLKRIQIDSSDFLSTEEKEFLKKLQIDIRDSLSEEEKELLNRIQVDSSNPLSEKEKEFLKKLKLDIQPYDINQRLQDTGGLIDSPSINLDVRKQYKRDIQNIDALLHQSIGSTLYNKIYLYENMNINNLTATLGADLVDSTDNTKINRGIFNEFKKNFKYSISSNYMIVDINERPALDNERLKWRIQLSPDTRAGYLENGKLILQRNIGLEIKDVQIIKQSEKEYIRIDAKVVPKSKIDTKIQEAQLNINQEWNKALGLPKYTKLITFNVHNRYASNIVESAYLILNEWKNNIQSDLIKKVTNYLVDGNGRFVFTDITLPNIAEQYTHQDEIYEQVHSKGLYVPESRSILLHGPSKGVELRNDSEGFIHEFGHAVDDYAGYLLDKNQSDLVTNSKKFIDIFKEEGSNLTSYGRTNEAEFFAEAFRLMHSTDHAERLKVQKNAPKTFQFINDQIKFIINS
BoNT-A LC inh2: BoNT/A light chain protease inhibitors, primary screen, biochemical, flow cytometry, MLPCN library | Botulinum neurotoxin type A light chain protease (Clostridium botulinum A str. ATCC 3502) | multiplex microsphere protease substrate cleavage | inhibition, % at 10 µM | 0.17% of 360,000 active | AID 588499, 2011; note: plate controls were buffer without enzyme for full effect and enzyme alone for no effect
Bead autofluor: flagged as autofluorescent in microsphere protease counterscreen; compound autofluorescence counterscreen, microsphere flow cytometry; hits give high values; fluorescence intensity (concentration not given with the values); 3.1% of 360,000 active; in the data active = fluorescence intensity above about 16000; inconclusive = no clear call, values can overlap the other calls
BoNT-F LC inh: BoNT/F light chain protease inhibitors, primary screen, biochemical, flow cytometry, MLPCN library; 0.22% of 360,000 active; inhibition, % at 10 µM; Multiplex microsphere protease cleavage assay; Botulinum neurotoxin type F light chain protease (Clostridium botulinum); in the data active = inhibition above about 35%, passing the limit was not always enough; inconclusive = no clear call, values can overlap the other calls; note: plate controls were buffer without enzyme for full effect and enzyme alone for no effect
* = called active by the depositor; ? = inconclusive. Cut-off read from the data, not from the text of the source, unless noted: active = inhibition above about 30%; inconclusive = no clear call, values can overlap the other calls; inactive = below that.

SMILES	Anthrax LF inh2	BoNT-A LC inh2	Bead autofluor	BoNT-F LC inh
O=C(Cn1nc(-c2ccc(Cl)cc2)c2ccccc2c1=O)NCC1CCCO1 (stereo not drawn)	-2	-3	4555	-21
O=[N+]([O-])c1ccc(S(=O)(=O)N/N=C/c2ccc3c(c2)OCO3)cc1	3	0	4364	4
CN1C(=CC=C2C=C(I)C(=O)C(I)=C2)C(C)(C)c2ccccc21	55*	101*	3157	19
CC(C)(C)Nc1nc(C(N)=O)nc(N2CCOCC2)n1	-4	-2	24325*	-5
COCCn1c(C)cc(/C=C(\C#N)C(=O)OCC(=O)N(C)c2c(N)n(Cc3ccccc3)c(=O)[nH]c2=O)c1C	-1	-2	5143	2
COc1ccc(NC(=O)C2=C(C)NC(=O)NC2c2cccc(OC)c2OC)c(OC)c1 (stereo not drawn)	3	?	20365*	0
CNC(=O)CSc1nnc(-c2ccncc2)n1Cc1ccccc1	-2	0	16183*	1
Cc1ccc(N2CCN(CC3CC=CCC3)CC2)cc1 (stereo not drawn)	-2	2	21210*	3
CC(=O)Nc1cccc(NC(=O)CSc2nnc(Cc3cccn3C)n2-c2ccc(F)cc2)c1	-8	2	21922*	2
CCOC(CCNC(=O)c1cn(C)c(=O)c2c1c1ccccc1n2C)OCC	69*	7	5221	89*
COc1ccc(/C=C2\C(=N\O)C3CCN2CC3)cc1	3	-2	3448	-5
CN(C)c1ccc(S(=O)(=O)N2CCCCC2)cc1NC(=O)C1=NN(c2ccccc2)C(=O)CC1	-3	-1	5885	3
C=C(C)CSc1nc2sc3c(c2c(=O)n1C1CCCCC1)CCN(C)C3	13	33*	7245	-4
Cc1nonc1NC(=O)CSc1nc2cc(Cl)ccc2c2c1CCCC2	-2	0	10977	-6
CCCc1nnc(NC(=O)CCC(=O)NCc2ccccc2OC)s1	-2	0	22157*	0
O=C(O)CCC(=O)N1CCN(c2nc(-c3ccccc3)c3ccccc3n2)CC1	-6	-2	3212	10
O=[N+]([O-])c1ccc(/C=N/Nc2nc(N3CCCCC3)nc(N3CCCCC3)n2)o1	11	4	21202*	2
CCn1c(=O)cc(SCC(=O)NCCN2CCN(Cc3ccccc3)CC2)c2ccccc21	-4	?	22769*	0
COc1ccc(CCNS(=O)(=O)c2ccc(OC)cc2)cc1	-8	-1	9563	1
CC(C)OC(=O)c1cc(C(=O)c2cc(F)ccc2O)coc1=N	-2	0	16808*	-1
O=C(NC(=O)c1c(F)cccc1F)Nc1cccc(Oc2ncc(Cl)cn2)c1	-6	0	3519	-6
CC(C)NS(=O)(=O)c1ccc(CCC(=O)N2CCC(C(N)=O)CC2)cc1	2	-1	4522	-2
COCCCNC(=O)c1ccc(C(=O)NCCCOC)cc1	2	0	22526*	-2
Cn1ccnc1SCC(=O)Nc1cccc(O)c1	-3	-2	17009*	0
N#CCCCn1c(-c2ccccc2)noc1=O	-4	?	23665*	-2
SMILES	Anthrax LF inh2	BoNT-A LC inh2	Bead autofluor	BoNT-F LC inh
FC(F)(F)c1cccc(Cn2nnnc2-c2cc(Cl)cc(Cl)c2)c1	-2	?	16997*	-3
O=C(/C=C/c1cccs1)Nc1ccncc1	-1	0	1957	-9
COc1ccc(-n2ncc3c(NCc4ccco4)ncnc32)cc1	0	-1	11032	-4
O=C(Nc1ccccc1C(=O)Nc1ccccn1)c1ccccc1F	11	1	4072	45*
O=C(O)c1cn2c3c(ccc(Cl)c3c1=O)OCC2	-1	-4	3211	4
COCCn1c(=O)sc2ccccc2c1=O	-3	1	3463	-8
Cc1ccnc(NS(=O)(=O)c2ccc(NC(=O)Cc3cccs3)cc2)n1	-1	?	21122*	-2
CC1CCN(c2nc3ccccc3nc2C(C#N)C(=O)OC2CCCCC2)CC1 (stereo not drawn)	7	10	10980	16
Cc1c(OCC(=O)N2CCC(C(=O)NCCCC(=O)O)CC2)ccc2c1oc(=O)c1ccccc12	3	0	5412	-2
Cc1ccccc1-n1c(O)c(/C=C2/C(c3ccccc3)=Nc3ccccc32)c(=O)[nH]c1=O	17	47*	1715	-2
CCc1nc2ccc(C(=O)NCCN3CCNC3=O)cn2c1N(CCC(C)C)CCN(C)C	-5	0	4085	0
Cc1cccc(-n2c(SCC(=O)NCc3ccco3)nnc2-c2ccco2)c1	-1	0	7333	-2
O=C(NCc1cccnc1)C1CCN(S(=O)(=O)c2cccs2)CC1	0	-2	23889*	-2
CC(C)CCNC(=O)c1ccc2c(c1)ncn2C1CCCCC1	2	3	19635*	5

Screening data: PubChem BioAssay, NMMLSC
